For test [1], the system named is Wnt5a (protein binding on small-molecule microarray). Nature of the test: small molecules binding Wnt5a protein – biophysical, small-molecule microarray, 635/667 nm fluorescence, primary screen (AID 1142).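 Also: fluorescence read at 667 nm with signal to noise per printed feature.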 To be noted: 635 nm fluorescence, higher = more signal.
A short description of test [2]: ATP-based viability of Huh7 replicon cells – cell-based, CellTiter-Glo luminescence, basal, 48 h, cytotoxicity control for HCV replication inhibitor project, primary screen (AID 1143).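 Also: Huh7 hepatoma cells carrying a hepatitis C replication reporter with no stimulus; test concentration not given here.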 To be noted: higher = more signal, called active from +8 up or from −8 down. For orientation: Replicon systems follow genome replication, usually without infectious particles.
A short description of test [3]: Pseudomonas biofilm growth suppression – PAO1 strain, BacTiter-Glo luminescence, LB-PBS, primary screen (AID 1144). To be noted: P. aeruginosa PAO1 biofilm, 12 h, higher = more signal.
Test [4] in a line: basal CRE-LacZ reporter activity in PC12 – cell-based, unstimulated, primary screen (AID 1145). To be noted: no forskolin, luminescence, 4.5 h, higher = more signal, called active from +8 up or from −8 down.
The nature of test [5]: forskolin-driven CRE-LacZ activity in PC12 – cell-based, CRE-LacZ reporter, forskolin-stimulated, primary screen (AID 1146).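 Also: PC12 cells with 6xCRE LacZ reporter stimulated by forskolin 10 µM; beta-galactosidase reporter signal reflecting CREB driven transcription.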 To be noted: luminescence, 4.5 h, higher = more signal, called active from +8 up or from −8 down.
In test [6] the target is Streptavidin (Streptomyces avidinii) (UniProt P22629). Nature of the test: compounds binding control protein streptavidin – biophysical, small-molecule microarray, 635/667 nm fluorescence, artefact control for SMM compound annotation, primary screen (AID 1147).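 Also: signal reflects streptavidin binding to arrayed compounds as a control protein.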 To be noted: higher = more signal.
Test [7] in a line: probe aInhba binding on compound microarray – biochemical, small-molecule microarray, 635/667 nm fluorescence, primary screen (AID 1148).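 Also: score merges 667nm spot fluorescence with signal-to-noise for antibody binding to printed compounds.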 To be noted: higher = more signal.
The target in test [8] is Torsin-1A (Homo sapiens) (UniProt O14656). As to the kind of experiment: TOR1A wild-type binding on microarray – cell lysate, small-molecule microarray, lysate, 635/667 nm, primary screen (AID 1149). To be noted: COS7 hTOR1A-WT lysate, 635 nm fluorescence, higher = more signal.
Test [9] shares this target. Nature of the test: torsin A mutant lysate binding on microarrays – cell lysate, small-molecule microarray, COS7 lysate, 635/667 nm fluorescence, primary screen (AID 1150).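 Also: score pools 667 nm emission and signal to noise measuring lysate protein binding.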 To be noted: COS7 hTOR1A mutant lysate, 635 nm fluorescence, higher = more signal.
The test system of test [10] is Sonic hedgehog protein (Shh). Nature of the test: Sonic hedgehog microarray binding compounds – biochemical, small-molecule microarray, 635/667 nm fluorescence, primary screen (AID 1151).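 Also: Shh protein binding to compounds spotted on small-molecule microarray slides; score combines spot fluorescence intensity with signal-to-noise across triplicate slides.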 To be noted: 635 nm fluorescence, higher = more signal.
Test [11] in a line: optical density shifts of acrAB sulA E. coli – strain DRC41, OD650, 48 h, E. coli filamentation inducer project, primary screen (AID 1152).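 Also: E. coli MC1000 strain DRC41 lacking acrAB efflux pump and sulA.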 To be noted: higher = more signal, called active from +8 up or from −8 down.
Test [12] in a line: probe aLefty1 binding on compound microarray – biochemical, small-molecule microarray, 635/667 nm fluorescence, primary screen (AID 1153).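 Also: score merges spot fluorescence with signal-to-noise ratio from the scanned slide images.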 To be noted: higher = more signal.
A short description of test [13]: plasmodial surface anion channel blockers, osmotic lysis – cell-based, P. falciparum Indochina, OD700, 1 h, primary screen (AID 1154). To be noted: P. falciparum Indochina infected RBC osmotic lysis, higher = more signal, called active from +8 up or from −8 down.
Test [14] can be described thus: plasmodial surface anion channel blockers, osmotic lysis – cell-based, P. falciparum Indochina, OD700, 2 h, primary screen (AID 1155).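 Also: lysis reports solute entry through the parasite surface anion channel PSAC.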 To be noted: P. falciparum Indochina infected erythrocytes, higher = more signal, called active from +8 up or from −8 down.
Test [15] in a line: changes in parasitized red cell lysis, either direction – P. falciparum Indochina, OD700, 3 h, PSAC antagonist project, primary screen (AID 1156). To be noted: P. falciparum-infected erythrocytes, osmotic lysis, higher = more signal, called active from +8 up or from −8 down.
A short description of test [16]: plasmodial surface anion channel blockers, osmotic lysis – cell-based, P. falciparum Indochina, OD700, 18 h, primary screen (AID 1157). To be noted: P. falciparum Indochina infected erythrocytes, osmotic lysis OD700, 18 h; higher = more signal, called active from +8 up or from −8 down.
Test [17] in a line: S6 kinase pathway phospho-S6 level changes – cell-based, A549, cytoblot, luminescence, serum-stimulated, primary screen (AID 1158).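 Also: serum-stimulated A549 lung adenocarcinoma cells; signal is phosphorylated S6 detected by cytoblot immunostaining with HRP secondary.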 To be noted: 5 h, higher = more signal.
For test [18], the target named is NADPH oxidase 2 (Homo sapiens) (UniProt P04839). As to the kind of experiment: compounds shifting NOX2 Amplex Red fluorescence – cell-based, HEK293-NOX2, PMA-stimulated, NOX inhibitor project, primary screen (AID 1159). Also: test concentration not given here. To be noted: 45 min, higher = more signal, called active from +8 up or from −8 down.
Test [19] concerns the target NADPH oxidase 4 (Homo sapiens) (UniProt Q9NPH5). As to the kind of experiment: compounds shifting NOX4 Amplex Red fluorescence – cell-based, HEK293-NOX4, tetracycline-induced, NOX inhibitor project, primary screen (AID 1160). To be noted: HEK293-NOX4, Amplex Red H2O2 fluorescence, 45 min; higher = more signal, called active from +8 up or from −8 down.
For test [20], the target named is NADPH oxidase 5 (Homo sapiens) (UniProt Q96PH1). As to the kind of experiment: compounds shifting NOX5 Amplex Red fluorescence – cell-based, HEK293-NOX5, NOX inhibitor project, primary screen (AID 1161). To be noted: HEK293-NOX5, ionomycin, 45 min, higher = more signal.

Activity calls are given as the source filed them. Unless noted, no rule for the calls is given here.

Sequence of NADPH oxidase 2 (Homo sapiens) (P04839 whole entry, looked up): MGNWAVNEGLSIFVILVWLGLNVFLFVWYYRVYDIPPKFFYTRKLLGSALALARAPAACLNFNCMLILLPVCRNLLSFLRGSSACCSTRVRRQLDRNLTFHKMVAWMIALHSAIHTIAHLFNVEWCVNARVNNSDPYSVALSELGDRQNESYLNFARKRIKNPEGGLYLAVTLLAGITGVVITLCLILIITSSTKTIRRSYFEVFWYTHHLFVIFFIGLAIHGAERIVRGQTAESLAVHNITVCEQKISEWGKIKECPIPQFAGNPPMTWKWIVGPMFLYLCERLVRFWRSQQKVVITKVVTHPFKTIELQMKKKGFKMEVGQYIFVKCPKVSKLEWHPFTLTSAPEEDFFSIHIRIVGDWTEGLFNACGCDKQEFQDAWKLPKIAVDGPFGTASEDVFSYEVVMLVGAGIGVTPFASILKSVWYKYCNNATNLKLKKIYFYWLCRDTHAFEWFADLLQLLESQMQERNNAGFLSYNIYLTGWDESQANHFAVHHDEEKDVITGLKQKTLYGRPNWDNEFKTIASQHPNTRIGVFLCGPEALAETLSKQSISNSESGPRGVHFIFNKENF
Sequence of NADPH oxidase 5 (Homo sapiens) (Q96PH1 whole entry, looked up): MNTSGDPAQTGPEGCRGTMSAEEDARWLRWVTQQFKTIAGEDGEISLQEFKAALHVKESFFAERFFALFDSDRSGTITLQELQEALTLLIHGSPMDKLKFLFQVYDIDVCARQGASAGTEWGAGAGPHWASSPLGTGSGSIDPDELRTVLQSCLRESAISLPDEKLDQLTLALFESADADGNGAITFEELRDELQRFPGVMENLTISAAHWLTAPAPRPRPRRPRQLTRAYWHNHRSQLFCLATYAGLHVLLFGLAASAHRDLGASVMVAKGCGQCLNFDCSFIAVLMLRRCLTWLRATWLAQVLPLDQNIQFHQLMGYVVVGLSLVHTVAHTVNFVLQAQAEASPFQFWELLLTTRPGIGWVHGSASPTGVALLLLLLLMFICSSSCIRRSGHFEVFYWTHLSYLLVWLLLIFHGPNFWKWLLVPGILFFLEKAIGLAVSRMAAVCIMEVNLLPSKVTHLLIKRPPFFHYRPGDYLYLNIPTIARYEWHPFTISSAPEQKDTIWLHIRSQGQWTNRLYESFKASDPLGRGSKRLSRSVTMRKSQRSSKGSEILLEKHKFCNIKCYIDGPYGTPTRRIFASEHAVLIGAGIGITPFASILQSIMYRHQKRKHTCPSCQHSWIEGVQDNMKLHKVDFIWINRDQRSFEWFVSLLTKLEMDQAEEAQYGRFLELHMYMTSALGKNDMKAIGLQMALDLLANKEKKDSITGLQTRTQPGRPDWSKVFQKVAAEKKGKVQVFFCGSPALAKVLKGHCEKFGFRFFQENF
Sequence of Streptavidin (Streptomyces avidinii) (P22629 whole entry, looked up): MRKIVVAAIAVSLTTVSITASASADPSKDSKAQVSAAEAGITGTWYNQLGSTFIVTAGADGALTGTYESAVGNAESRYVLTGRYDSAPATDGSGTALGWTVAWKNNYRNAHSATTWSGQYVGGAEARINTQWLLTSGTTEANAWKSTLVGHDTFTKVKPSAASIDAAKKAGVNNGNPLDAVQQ
Sequence of Torsin-1A (Homo sapiens) (O14656 whole entry, looked up): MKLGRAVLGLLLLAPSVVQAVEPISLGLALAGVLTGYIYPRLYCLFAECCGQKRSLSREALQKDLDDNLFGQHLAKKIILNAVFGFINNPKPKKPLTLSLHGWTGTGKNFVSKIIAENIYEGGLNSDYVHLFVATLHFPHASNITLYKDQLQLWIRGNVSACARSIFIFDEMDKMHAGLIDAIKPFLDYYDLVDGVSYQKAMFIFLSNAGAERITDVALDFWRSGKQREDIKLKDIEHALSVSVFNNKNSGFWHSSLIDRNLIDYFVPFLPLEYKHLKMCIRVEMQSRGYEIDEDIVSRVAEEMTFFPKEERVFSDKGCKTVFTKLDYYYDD
Sequence of NADPH oxidase 4 (Homo sapiens) (Q9NPH5 whole entry, looked up): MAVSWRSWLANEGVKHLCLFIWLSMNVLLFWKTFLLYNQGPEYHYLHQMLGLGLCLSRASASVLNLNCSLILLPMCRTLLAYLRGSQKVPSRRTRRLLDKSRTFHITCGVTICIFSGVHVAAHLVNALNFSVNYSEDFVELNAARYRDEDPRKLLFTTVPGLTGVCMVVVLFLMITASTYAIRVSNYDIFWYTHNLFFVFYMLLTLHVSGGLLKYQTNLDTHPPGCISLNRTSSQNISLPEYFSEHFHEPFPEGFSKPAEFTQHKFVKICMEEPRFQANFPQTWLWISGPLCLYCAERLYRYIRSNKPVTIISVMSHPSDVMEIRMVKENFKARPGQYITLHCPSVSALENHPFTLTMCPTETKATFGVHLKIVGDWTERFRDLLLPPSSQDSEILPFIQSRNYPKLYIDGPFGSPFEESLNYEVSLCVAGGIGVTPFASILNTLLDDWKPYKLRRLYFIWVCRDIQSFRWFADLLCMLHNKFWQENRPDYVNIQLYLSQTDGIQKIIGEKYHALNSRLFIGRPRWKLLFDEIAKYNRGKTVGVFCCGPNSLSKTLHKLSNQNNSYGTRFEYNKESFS

Take `COCC1=C([C@H](O)CCc2ccccc2)[C@H](CO)[C@@H]2C(=O)N(C)C(=O)[C@@H]2C1`: the composite z-score in test [1] was -0.147; in [6], -0.11; in [7], -0.0313; with Torsin-1A (Homo sapiens) [8], 0.389; with Torsin-1A (Homo sapiens) [9] it was 0.414; in test [10] it was 0.552. In test [12], this molecule registered a composite z-score of -0.0691. The z-score in test [2] is -0.398 (inactive); in test [3] it was -0.668 (inactive); in test [4], 0.496 (inactive); in test [5], -1.67 (inactive); in [11] it was 1.87 (inactive); in test [13] it was 9.45 (active). Besides, the z-score in [14] was 1.29 (inactive); in test [15], -0.64 (inactive); in [16], 0.254 (inactive); in test [17] it was 0.155; in [18] it was -0.58 (inactive); in test [19], 0.371 (inactive). The z-score in test [20] amounted to 0.4.

On to `CC(C)C[C@@H]1NC(=O)[C@@H]2C[C@H](C(=O)NCc3ccc(F)cc3)[C@H](c3ccc(O)cc3)N2C1=O`, for which the composite z-score is 0.187 in [1]; -0.419 in [6]; -0.118 in [7]; 0.483 with Torsin-1A (Homo sapiens) [8]; 0.44 with Torsin-1A (Homo sapiens) [9]; 1.46 in test [10]. Moreover, the composite z-score in test [12] is -0.0559. The z-score is -0.393 (inactive) in test [2]; -0.0526 (inactive) in [3]; -0.26 (inactive) in test [4]; -0.101 (inactive) in test [5]; 0.227 (inactive) in [11]; 1.46 (inactive) in [13]. The z-score in [14] was 0.328 (inactive); in test [15], -1.64 (inactive); in test [16], 0.424 (inactive); in [17], 0.0668; in test [18] it was 0.468 (inactive); in test [19] it was -0.106 (inactive). Further, the z-score in [20] worked out at 1.18.

Consider `COCCOC(=O)N1C(=O)[C@@]2(c3cc(C#CCNC(N)=O)ccc31)[C@H](c1ccc(OCCO)cc1)N1[C@H](c3ccccc3)[C@H](c3ccccc3)OC(=O)[C@H]1[C@@H]2C(=O)N1CCN(c2ncccn2)CC1`, for which the composite z-score is 0.333 in test [1]; 0.651 in test [6]; -0.024 in test [7]; 0.833 in the test with Torsin-1A (Homo sapiens) [8]; 0.581 with Torsin-1A (Homo sapiens) [9]; 0.983 in [10]. In test [12], this molecule had a composite z-score of 0.209. For the same molecule, the z-score was 0.0075 (inactive) in [2]; 0.443 (inactive) in test [3]; 0.212 (inactive) in test [4]; 0.675 (inactive) in test [5]; -0.283 (inactive) in [11]; 4.15 (inactive) in test [13]. Also, the z-score in test [14] is 1.81 (inactive); in test [15], 0.428 (inactive); in test [16], 1.05 (inactive); in test [17], 0.537; in test [18], 2.29 (inactive); in test [19] it was 0.937 (inactive). Further, in test [20], the z-score is 0.877.

Take `CC(C)C(CO)N1C(=O)[C@@H]2[C@H]3C(=O)OCC=C[C@H]3OC23C=CCN(Cn2nnc4ccccc42)C(=O)[C@@H]13` (stereo not given in full): the composite z-score in test [1] was -0.257; in test [6], -1.05; in [7], -0.231; with Torsin-1A (Homo sapiens) [8], -0.957; in the test with Torsin-1A (Homo sapiens) [9] it was -2.27; in test [10], -1. Moreover, in [12], the composite z-score is -0.228. Moreover, the z-score in [2] is 0.44 (inactive); in test [3], 0.0585 (inactive); in test [4], -0.492 (inactive); in [5], -0.0021 (inactive); in test [11] it was 0.197 (inactive); in test [13], 0.766 (inactive). Moreover, the z-score was 0.123 (inactive) in test [14]; 0.393 (inactive) in test [15]; 0.0882 (inactive) in test [16]; 0.234 in test [17]; 0.699 (inactive) in test [18]; 0.247 (inactive) in [19]. The z-score in test [20] stood at 0.94.

For `C=C(COC)/C(=C/C[C@@H](OC(=O)c1ccncc1)c1cccc(OCCO)c1)c1cc(C(=O)OC)ccc1OC`, the composite z-score was 0.996 in test [1]; -0.0673 in [6]; 0.709 in test [7]; 2.64 with Torsin-1A (Homo sapiens) [8]; 1.49 with Torsin-1A (Homo sapiens) [9]; 2.11 in [10]. In addition, the composite z-score in test [12] amounted to 0.0698. Further, the z-score in test [2] was -8.13 (active); in test [3] it was -0.0417 (inactive); in test [4], 23.7 (active); in test [5] it was -0.376 (inactive); in test [11], 0.701 (inactive); in [13], 8.82 (active). The z-score in [14] is 4.64 (inactive); in test [15], -3.3 (inactive); in test [16], 1.53 (inactive); in test [17] it was -0.88; in [18] it was -3.02 (inactive); in [19], -0.817 (inactive). For the same molecule, the z-score in test [20] is -1.23.
